# Assay results reported in publication PMC11062922 (Nature Chemical Biology, 2023).
# Where two headings read alike, the source gives them in different places.
# Key:
# Parameters in all cases: species or system human, MV4-11 + K-562 + COLO205 + SK-N-BE2 + OVCAR-8
# MTOR = conditions: read-out: apparent Kd; compound concentrations:100 nM and 1000 nM (sheet 'Samples'); n = 1
# PTK2B = conditions: read-out: apparent Kd, n = 1
# PTK2 = conditions: read-out: apparent Kd, n = 1
# STK3 = conditions: read-out: apparent Kd, compound concentrations: 100 nM and 1000 nM (sheet 'Samples'), n = 1
# MAPK8 = conditions: read-out: apparent Kd, n = 1
# ADCK1 = conditions: read-out: apparent Kd, n = 1
# CDK1 = conditions: read-out: apparent Kd, n = 1
# CDK2 = conditions: read-out: apparent Kd, n = 1
# CDK5 = conditions: read-out: apparent Kd, n = 1
# PIK3CA = conditions: read-out: apparent Kd, n = 1
# TESK1 = conditions: read-out: apparent Kd, compound concentrations: 100 nM and 1000 nM (sheet 'Samples'), n = 1
# IRAK3 = conditions: read-out: apparent Kd, n = 1
# STK16 = conditions: read-out: apparent Kd, n = 1
# TEC = conditions: read-out: apparent Kd, n = 1
# ADCK3 = conditions: read-out: apparent Kd, n = 1
# LIMK2 = conditions: read-out: apparent Kd, n = 1
# PYGL = conditions: read-out: apparent Kd, n = 1
# ADRBK1 = conditions: read-out: apparent Kd, n = 1
# [1] = compound concentrations:100 nM and 1000 nM (sheet 'Samples')
smiles,measurement,setting,value
CNc1nccc(-c2c(-c3ccc(F)cc3)ncn2C2CCN(C)CC2)n1 [SB-222903],potency estimated from few doses,MTOR,0.295 µM
COc1cc2ncn(-c3cc(OCCCc4ccccc4)c(C(N)=O)s3)c2cc1OC [GSK205189A],potency estimated from few doses,PTK2B; [1],0.642 µM
same,potency estimated from few doses,PTK2; [1],0.678 µM
Nc1ncc(-c2cn[nH]c2)c2scc(-c3ccc4c(c3)CCN4C(=O)Cc3ccccc3)c12 [GSK2593067A],potency estimated from few doses,STK3; CATDS: 6.6601304210445203E-2,1.19 µM
CN(C)Cc1ccc(-c2ccc3c(Nc4ccc(Oc5ccccn5)cc4)ccnc3c2)o1 [GW567148X],potency estimated from few doses,"PTK2B; compound concentrations: 100 nM and 1000 nM (sheet 'Samples'), CATDS: 2.12691468378991E-2",0.83 µM
same,potency estimated from few doses,"PTK2; compound concentrations: 100 nM and 1000 nM (sheet 'Samples'), CATDS: 2.1089063317390098E-2",0.85 µM
Fc1ccc(-c2c(-c3ccncc3)[nH]c3nccnc23)cc1 [RO1155697-000],potency estimated from few doses,MAPK8; [1],1.79 µM
CN1CCN(Cc2ccc(NC(=O)Nc3ccc(N(C)c4ccnc(Nc5ccc(CS(C)(=O)=O)cc5)n4)cc3)cc2)CC1.Cl [GW827654A],potency estimated from few doses,"ADCK1; compound concentrations: 100 nM and 1000 nM (sheet 'Samples'), CATDS: 3.6113243316098803E-2",1.52 µM
N#Cc1cccc(Nc2nccc(-c3cnn4ncccc34)n2)c1 [GW778894X],potency estimated from few doses,ADCK1; [1],2.05 µM
same,potency estimated from few doses,CDK1; [1],1.24 µM
same,potency estimated from few doses,"CDK2; compound concentrations: 100 nM and 1000 nM (sheet 'Samples'), CATDS: 2.8219089282239498E-2",0.194 µM
same,potency estimated from few doses,CDK5; [1],0.669 µM
same,potency estimated from few doses,MAPK8; [1],1.33 µM
Cc1cc(O)cc(C)c1/C=C/c1cncc(-c2nn[nH]n2)c1.Cl [GW441806A],potency estimated from few doses,"PIK3CA; compound concentrations: 100 nM and 1000 nM (sheet 'Samples'), CATDS: 8.3670028423682499E-2",0.256 µM
same,potency estimated from few doses,TESK1; CATDS: 4.6291633424982298E-2,1.29 µM
CNC(=O)c1ccccc1Nc1nc(Nc2cccc(CS(C)(=O)=O)c2)ncc1C.O=CO [GSK1520489A],potency estimated from few doses,"IRAK3; compound concentrations: 100 nM and 1000 nM (sheet 'Samples'), CATDS: 6.3642542209879499E-2",0.0162 µM
same,potency estimated from few doses,"MAPK8; compound concentrations: 100 nM and 1000 nM (sheet 'Samples'), CATDS: 1.2501380881005299E-2",0.517 µM
same,potency estimated from few doses,"PTK2B; compound concentrations: 100 nM and 1000 nM (sheet 'Samples'), CATDS: 2.8071916989063601E-2",0.0655 µM
same,potency estimated from few doses,"PTK2; compound concentrations: 100 nM and 1000 nM (sheet 'Samples'), CATDS: 4.2767285410469903E-2",0.0302 µM
same,potency estimated from few doses,"STK16; compound concentrations: 100 nM and 1000 nM (sheet 'Samples'), CATDS: 2.3983880535388601E-2",0.0911 µM
same,potency estimated from few doses,"TEC; compound concentrations: 100 nM and 1000 nM (sheet 'Samples'), CATDS: 7.2078436601234794E-2",0.0135 µM
CN1CCN(c2ccc(Nc3nc(N)c(C(=O)c4ccc5c(c4)OCCO5)s3)cc2)CC1 [RO0505124-000],potency estimated from few doses,"ADCK3; compound concentrations: 100 nM and 1000 nM (sheet 'Samples'), CATDS: 0.21536092464867401",0.935 µM
CN1CCc2ccc(Nc3nccc(-c4c(-c5cccc(NC(=O)c6c(F)cccc6F)c5)nc5ccccn45)n3)cc2C1.Cl [GSK1010829B],potency estimated from few doses,STK3; CATDS: 3.0039466965453999E-2,2.17 µM
CC(C)c1nc(-c2cccc(NS(=O)(=O)c3c(F)cccc3F)c2F)c(-c2ccnc(Nc3ccc(N4CCOCC4)nc3)n2)s1 [GSK2008607A],potency estimated from few doses,"CDK1; compound concentrations: 100 nM and 1000 nM (sheet 'Samples'), CATDS: 1.7444638533949799E-2",2.41 µM
same,potency estimated from few doses,"CDK2; compound concentrations: 100 nM and 1000 nM (sheet 'Samples'), CATDS: 2.0277618916634502E-2",1.32 µM
same,potency estimated from few doses,"CDK5; compound concentrations: 100 nM and 1000 nM (sheet 'Samples'), CATDS: 2.5832908266049601E-2",0.668 µM
same,potency estimated from few doses,"LIMK2; compound concentrations: 100 nM and 1000 nM (sheet 'Samples'), CATDS: 2.06856155254838E-2",1.24 µM
same,potency estimated from few doses,TESK1; CATDS: 2.61955130991521E-2,0.646 µM
Nc1nc(N)c2nc(-c3ccccc3)[nH]c2n1 [SKF-12778],potency estimated from few doses,ADCK1; [1],1.2 µM
same,potency estimated from few doses,MTOR,0.4 µM
same,potency estimated from few doses,PYGL; [1],1.64 µM
same,potency estimated from few doses,TEC; [1],1.16 µM
CC(C)c1nc(-c2ccc(F)c(NS(=O)(=O)c3c(F)cccc3F)c2)c(-c2ccnc(Nc3ccc(N4CCOCC4)nc3)n2)s1 [GSK1804250A],potency estimated from few doses,LIMK2; [1],0.478 µM
COc1ccc(C2=C(c3cn(C)c4ccccc34)C(=O)NC2=O)cc1OC [RO3206363-000],potency estimated from few doses,"PYGL; compound concentrations: 100 nM and 1000 nM (sheet 'Samples'), CATDS: 3.1878798319940699E-2",1.85 µM
Nc1c(C(=O)c2ccccc2)cnn1-c1ccc(F)cc1 [RO1151246-000],potency estimated from few doses,CDK1; [1],1.88 µM
COc1cc(N2CCN(C(C)C)CC2)ccc1Nc1nc(Nc2cccc(F)c2C(=O)O)c2cc[nH]c2n1 [GSK1819799A],potency estimated from few doses,"MAPK8; compound concentrations: 100 nM and 1000 nM (sheet 'Samples'), CATDS: 0.22198197498325201",0.0849 µM
same,potency estimated from few doses,"PTK2B; compound concentrations: 100 nM and 1000 nM (sheet 'Samples'), CATDS: 7.8469335656757594E-2",0.466 µM
same,potency estimated from few doses,"PTK2; compound concentrations: 100 nM and 1000 nM (sheet 'Samples'), CATDS: 7.4046545419842305E-2",0.522 µM
Cc1ccc(-n2nc(C(C)(C)C)cc2NC(=O)Nc2ccc(OCCN3CCOCC3)cc2)cc1 [BIRB0876BS],potency estimated from few doses,ADCK3; [1],0.0489 µM
Cl.Oc1ccc2ncnc(Nc3ccc(OCc4ccccc4)cc3)c2c1 [GI262866A],potency estimated from few doses,STK16; [1],1.16 µM
COc1ccc(Nc2nccc(N3CCC(NC(=O)Nc4cccc(OC)c4)C3)n2)cc1 (stereo not drawn) [GSK1379742A],potency estimated from few doses,"CDK1; compound concentrations: 100 nM and 1000 nM (sheet 'Samples'), CATDS: 0.12045824140997501",1.77 µM
COc1ccc(C2=NC(c3ccc(Cl)cc3F)C(C(=O)Nc3ccc4[nH]ncc4c3)=C(C)N2)cn1.O=C(O)C(F)(F)F (stereo not drawn) [GSK534913A],potency estimated from few doses,ADRBK1; [1],0.895 µM
NS(=O)(=O)c1cccc(-c2ccc3nccc(-c4cccc(S(N)(=O)=O)c4)c3c2)c1 [GW867253X],potency estimated from few doses,"ADRBK1; compound concentrations: 100 nM and 1000 nM (sheet 'Samples'), CATDS: 0.51630856929824398",1.86 µM
COc1cc(F)c(F)c(F)c1C(=O)c1cnc(NC2CCN(S(C)(=O)=O)CC2)nc1N [RO4600703-000],potency estimated from few doses,CDK1; [1],0.368 µM
same,potency estimated from few doses,CDK2; [1],0.0902 µM
same,potency estimated from few doses,CDK5; [1],0.138 µM
CCCN1CCC(Oc2cc(Nc3nc(Nc4cccc(F)c4C(N)=O)c4cc[nH]c4n3)c(OC)cc2Cl)CC1 [GSK1713088A],potency estimated from few doses,"ADCK3; compound concentrations: 100 nM and 1000 nM (sheet 'Samples'), CATDS: 0.349456505086152",0.604 µM
COc1ccc(C2=C(Nc3cccc(O)c3)C(=O)NC2=O)cc1 [SB-390766],potency estimated from few doses,PIK3CA; [1],0.115 µM
same,potency estimated from few doses,STK16; [1],1.59 µM
Clc1ccc(-c2nn3ncccc3c2-c2ccnc(Nc3ccccc3)n2)cc1 [GW829055X],potency estimated from few doses,"ADCK1; compound concentrations: 100 nM and 1000 nM (sheet 'Samples'), CATDS: 3.6697893678181097E-2",1.43 µM
same,potency estimated from few doses,"ADRBK1; compound concentrations: 100 nM and 1000 nM (sheet 'Samples'), CATDS: 3.1852234097214598E-2",2.08 µM
same,potency estimated from few doses,"PYGL; compound concentrations: 100 nM and 1000 nM (sheet 'Samples'), CATDS: 3.3581254695289102E-2",1.8 µM
same,potency estimated from few doses,STK3; CATDS: 3.09457854656708E-2,2.27 µM
Fc1ccc(-c2ncn(C3CCNCC3)c2-c2ccnc(Oc3ccc4c(c3)OCO4)n2)cc1 [SB-250715],potency estimated from few doses,ADCK1; [1],1.85 µM
same,potency estimated from few doses,ADRBK1; [1],2.15 µM
same,potency estimated from few doses,PYGL; [1],1.99 µM
NC(=O)c1cccnc1COc1cc(-c2ccc(N3CCOCC3)nc2)cc2ncccc12 [BI01125081],potency estimated from few doses,ADCK3; [1],0.257 µM
same,potency estimated from few doses,IRAK3; [1],0.577 µM
same,potency estimated from few doses,STK16; [1],1.24 µM
COc1ccc(-c2nn3ncccc3c2-c2ccnc(Nc3ccc4c(c3)OCCO4)n2)cc1 [GW827106X],potency estimated from few doses,"PIK3CA; compound concentrations: 100 nM and 1000 nM (sheet 'Samples'), CATDS: 0.187165726463497",0.172 µM
